From PubChem BioAssay
USP28 block = inhibitors of human USP28 deubiquitinase | purified USP28, Ub-rhodamine cleavage fluorescence, 30 min | 47,000 compounds, 3% hits | AID 1645857 | inhibition, % at 25 µM | Q96RU2
Target sequence (Q96RU2 whole entry, looked up): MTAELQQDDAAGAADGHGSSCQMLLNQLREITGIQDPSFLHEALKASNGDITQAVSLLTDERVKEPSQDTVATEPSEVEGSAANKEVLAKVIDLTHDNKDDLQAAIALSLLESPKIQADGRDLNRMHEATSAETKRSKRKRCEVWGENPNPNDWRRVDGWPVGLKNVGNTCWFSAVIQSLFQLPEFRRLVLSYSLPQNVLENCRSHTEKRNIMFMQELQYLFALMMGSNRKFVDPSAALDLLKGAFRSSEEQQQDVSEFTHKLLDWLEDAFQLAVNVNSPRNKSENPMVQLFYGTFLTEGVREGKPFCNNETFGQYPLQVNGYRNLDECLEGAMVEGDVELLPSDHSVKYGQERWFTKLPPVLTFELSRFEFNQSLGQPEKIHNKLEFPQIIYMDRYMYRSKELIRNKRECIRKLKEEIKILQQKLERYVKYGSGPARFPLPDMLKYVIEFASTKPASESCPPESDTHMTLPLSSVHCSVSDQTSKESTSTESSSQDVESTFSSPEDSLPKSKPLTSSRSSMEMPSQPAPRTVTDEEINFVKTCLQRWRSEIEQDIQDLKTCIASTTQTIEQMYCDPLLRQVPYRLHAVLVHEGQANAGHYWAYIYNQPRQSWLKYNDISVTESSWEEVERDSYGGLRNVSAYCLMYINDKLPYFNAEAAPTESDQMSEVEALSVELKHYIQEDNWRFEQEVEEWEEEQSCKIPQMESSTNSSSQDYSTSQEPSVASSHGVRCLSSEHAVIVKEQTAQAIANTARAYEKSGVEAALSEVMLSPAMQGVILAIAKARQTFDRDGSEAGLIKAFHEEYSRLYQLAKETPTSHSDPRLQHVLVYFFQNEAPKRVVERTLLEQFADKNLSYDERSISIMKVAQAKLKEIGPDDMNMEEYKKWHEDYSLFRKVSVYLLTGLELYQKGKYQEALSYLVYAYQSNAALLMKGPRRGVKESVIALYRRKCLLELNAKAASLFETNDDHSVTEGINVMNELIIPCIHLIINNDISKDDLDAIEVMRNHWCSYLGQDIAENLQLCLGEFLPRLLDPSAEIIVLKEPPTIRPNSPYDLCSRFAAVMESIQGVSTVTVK
USP30 block = inhibitors of human USP30 deubiquitinase; purified USP30, Ub-rhodamine cleavage fluorescence; AID 1645860; inhibition, % at 25 µM; Q70CQ3; 47,000 compounds, 5.3% hits
USP17 block = inhibitors of human USP17 deubiquitinase | purified USP17, Ub-rhodamine cleavage fluorescence, 3 h | A8MUK1 | inhibition, % at 50 µM | 47,000 compounds, 6.5% hits
OTUD3 block = inhibitors of human OTUD3 deubiquitinase. Q5T2D3. purified OTUD3, Ub-rhodamine fluorescence, 2 h. inhibition, % at 25 µM. 47,000 compounds, 0.7% hits
Each line names hits and unclear results; the compound was inactive in the other large screens. Most compounds without a hit are left out; they make up all but 11% or so of the library. Cut-off read from the data, not from the text of the source: active = inhibition above about 30%; inactive = the rest.

Cn1c(=O)c2c(SCC(=O)N3CCCC3)nc(-c3ccccc3)nc2n(C)c1=O	none
Cc1ccc(-c2c(Nc3ccccc3N3CCN(C)CC3)c(=O)c2=O)cc1	none
CC(=O)Nc1ccc(-n2cnc(C(=O)NC3CCCC3)c2)nc1	none
Cc1cc(Cl)ccc1OCC(=O)Nc1ncccc1C	none
CC1NC(=O)C2(CCN(C(=O)Nc3cccc(C(F)(F)F)c3)CC2)NC1=O (stereo not drawn)	none
COc1ccccc1C1=NC(c2ccc(C)cc2)N=C1C (stereo not drawn)	USP17 block 32
CCn1nc(C)cc1C(=O)N1CCCC2(COCCN(CC3CC3)C2)C1 (stereo not drawn)	none
CO[C@H]1CC[C@H](O)c2c1oc1c3c4c(c(O)c1c2=O)-c1c(cc2c(Cl)c(C)n(N)c(=O)c2c1O)C[C@@H]4OCO3	USP28 block 59.0, USP17 block 62.3, OTUD3 block 43.5
CC(=O)Nc1ccc(-n2cnc(C(=O)NC(C)c3ccccc3)c2)nc1 (stereo not drawn)	USP17 block 64
C[C@@H]1CC[C@H]2C(C)(C)[C@H](O)[C@@H](O)C[C@]2(C)[C@@]12Cc1c(O)cc3c(c1O2)CNC3=O	none
COc1ccc2c(c1)c(=O)c(S(=O)(=O)c1ccccc1)cn2Cc1cccc(C)c1	USP30 block 32
Cc1cccc(OCCCSc2nc3ccccc3[nH]2)c1	USP28 block 44.7
CCCCCCCC(=O)c1c(O)cc(O)cc1CC(=O)O	none
CCOc1ccccc1NC(=O)Cn1c(=O)n(CCCCC(=O)NCc2ccccc2OC)c(=O)c2ccccc21	none
CC(C)=CCC/C(C)=C/COc1ccc(/C=C2\C(=O)N(O)[C@@H](C)C(=O)N2O)cc1	USP28 block 47, USP30 block 33
COc1c(C)c(C(O)C(C)O)c2[nH]c3ccc(CC=C(C)C)cc3c2c1O (stereo not drawn)	USP28 block 48, USP30 block 48, USP17 block 99
COc1cc(NC(=O)Cn2cc(C(=O)c3ccccc3)c(=O)c3cc(Cl)ccc32)cc(OC)c1	none
O=C(Nc1ccccc1)C(C(=O)Nc1ccccc1)c1ccccc1	USP30 block 31
COc1ccc(-n2nnc(C(=O)NCc3ccc(F)cc3F)n2)cc1	none
COc1ccccc1CNC(=O)CCCCn1c(=O)c2ccccc2n(Cc2ccccc2C#N)c1=O	USP17 block 65
CCn1c(-c2nnc(SCC(=O)NCCc3nc4ccccc4[nH]3)o2)cc2ccccc21	USP17 block 91.9 (no result: USP28 block, USP30 block)
CC(Sc1nnc(-c2ccccc2Br)o1)C(=O)Nc1cccc(Cl)c1 (stereo not drawn)	USP30 block 43.3
COc1ccc(C2CC(c3ccc(Cl)cc3)N(C(=O)C(C)(C)C)c3ncnn32)cc1 (stereo not drawn)	none
CC1OC1C(=O)[C@]1(O)[C@H](C)[C@@H](O)[C@@]23O[C@@]2([C@H](O)c2c(O)cccc2C3=O)[C@H]1O (stereo partly drawn)	USP17 block 72.6
COc1ccc(C)cc1NC(=O)CN1C(=O)C2CCCC2=Nc2ccccc21 (stereo not drawn)	USP30 block 77, USP17 block 82, OTUD3 block 35
O=C(COC(=O)CCc1ccc(S(=O)(=O)N2CCOCC2)cc1)Nc1ccc2c(c1)OCCO2	USP28 block 65 (no result: USP17 block)
c1coc(-c2nc(CN3CCOC(Cn4cccn4)C3)cs2)c1 (stereo not drawn)	none
CCCCCC(=O)Nc1c(-c2ccccc2Cl)c(=O)c2ccccc2n1CC	none
CCOC(=O)N1CCC(NC(=O)c2cn(-c3ccccc3Cl)nn2)CC1	none
CCOc1cc2[nH]c(=O)n(Cc3cccnc3)c(=O)c2cc1OCC	USP30 block 33
Cc1ncsc1C(=O)N1CCC(c2cc(=O)n3[nH]ccc3n2)CC1	none
CCn1cnc2ccc(C(=O)NC3CC3)cc2c1=O	USP28 block 62
Cc1oc2ccc(NS(=O)(=O)c3ccc(F)cc3)cc2c1C(=O)OCc1ccccc1	USP28 block 60
Cc1nc(NCc2ccccn2)c2cc(-c3ccccc3)sc2n1	USP17 block 74
CCN1CCN(CCCNC(=O)c2ccc3c(=O)n(CCc4ccccc4)c(=O)[nH]c3c2)CC1	USP30 block 32
Cc1ccc(CNC(=O)c2n[nH]c3c2CCCC3)cc1	none
COc1ccc2c(c1)c1ncn(Cc3ccc4c(c3)OCO4)c(=O)c1n2C	USP30 block 48, USP17 block 35
COc1ccc2sc(NC(=O)Cc3c(C)nc4[nH]nc(C)n4c3=O)nc2c1	none
COc1ccc(NC(=O)CCNS(=O)(=O)c2ccc3c(c2)CCC(=O)N3)cc1OC	none
CCOC(=O)c1sc2nc(C)nc(NCc3ccccn3)c2c1C	USP30 block 31
Cn1cc(S(=O)(=O)N2C[C@H]3CC[C@@H](Oc4cccnc4)[C@H]3C2)cn1	none (no result: USP17 block)
Cc1ccc(-c2nc(C(=O)N3CCN(c4ccccc4)CC3)cs2)n1C	none
Cc1ccc2nc(CCc3ccc(NS(=O)(=O)c4ccc(F)c(F)c4)cc3)[nH]c2c1	USP28 block 31
CCCn1ccc(C(=O)N2CCCCC2c2cc(=O)n3[nH]ccc3n2)n1 (stereo not drawn)	none
CNC(=O)c1[nH]c2cc(OC)ccc2c1Sc1ccc(Cl)cc1	none
O=C(CN1CCCCCC1)Nc1cc([N+](=O)[O-])ccc1Cl	USP17 block 45
CCCc1cc(=O)oc2cc(OC(=O)c3ccc(S(=O)(=O)N(C)C)cc3)ccc12	none
CCc1nc(CN2CCOC(C)(C(=O)N3CCOCC3)C2)c(C)[nH]1 (stereo not drawn)	USP30 block 30
COc1ccccc1Nc1cc(C)c2ccccc2n1	none
O=c1[nH]c2ccc(NCc3ccccc3OCc3ccc(Cl)cc3)cc2[nH]1	USP28 block 37, USP30 block 31
Cc1nnc(SCC(=O)Nc2ccc3[nH]c(=O)[nH]c3c2)n1Cc1ccccc1	USP17 block 42.5
COc1ccccc1N1CCN(C(=O)c2ccc3c(=O)n(CCc4ccccc4)c(=O)[nH]c3c2)CC1	USP30 block 35
O=C(COc1cccc(Cl)c1)N1CCSc2ccccc21	USP28 block 39.2, USP30 block 35.9
Cc1noc(-c2cccn(Cc3cccc(C(F)(F)F)c3)c2=O)n1	USP28 block 76
CCCCN(CC)c1ncnc2c1sc1nc(-c3ccco3)c3c(c12)CC(C)(C)OC3	USP17 block 53
Cc1nc2ccccn2c(=O)c1NC(=O)COc1ccc(Cl)cc1	none
Cc1[nH]c2ccccc2c1CCNC(=O)/C(=C/c1ccccc1)NC(=O)c1ccccc1	none
Cc1noc(-c2cc(=O)n(CC(=O)Nc3ccccc3)c3ccccc23)n1	USP17 block 42 (no result: USP28 block, USP30 block)
CCOC(=O)c1cc(NC(=O)c2cccnc2)ccc1N1CCOCC1	none
Cc1ccc(-c2nc(NC(=O)COc3cc(C)cc(C)c3)no2)cc1	none
O=C(c1cccnc1)N1CCc2[nH]nc(-c3ccccc3)c2C1	none
Cc1ccc(NC(=O)Cc2nnc3cc(-c4nc(C)no4)ccn23)cc1	USP28 block 42, USP30 block 69, OTUD3 block 30
